Data from PubChem BioAssay (Tox21).
Records with an inconclusive call do not appear. Active and inactive are the calls of the source. Unless noted, calls come from the whole dose curve; as a rule, active = well fitted curve in the direction sought with a large enough effect in the repeat runs; inconclusive = weak or mixed curves; inactive = no such curve, though single readings can be large; an effect the other way counts as inactive or inconclusive.

Experiments:
[1] = qHTS assay to identify small molecule agonists of the androgen receptor (AR) signaling pathway in the presence of an antagonist - cell viability counter screen (AID 1259379); note: nearly all actives have a fitted effect of over 25% in size; note: potency is the fitted concentration of half-maximal effect
Summary of the method: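 MDA-kb2 viability measured by CellTiter-Fluor fluorescence in the same wells as the luciferase signal; nilutamide 3.0uM final; 15-point compound titration; 16 hr at 37C.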

[2] = qHTS assay to identify small molecule agonists of the estrogen receptor beta (ER-beta) signaling pathway - cell viability counter screen (AID 1259380); note: nearly all actives have a fitted effect of over 30% in size; note: potency is the fitted concentration of half-maximal effect
Summary of the method: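 Measured: luminescence from CellTiter-Glo after 30 min at room temperature, added to wells already read for the LiveBLAzer FRET reporter (2 hr substrate); ER-beta-UAS-bla HEK293T cells had 16 hr compound treatment at 37C, 5% CO2.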

[3] = qHTS assay to identify small molecule antagonists of the estrogen receptor beta (ER-beta) signaling pathway - cell viability counter screen (AID 1259382);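 note: HEK293T cells carrying ER-beta-UAS-bla reporter stimulated with estradiol; series mostly up to about 92 µM; nearly all actives have a fitted effect of over 55% in size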
Summary of the method: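 Readout: luminescence, CellTiter-Glo, same wells as bla assay. System: ER-beta-UAS-bla GripTite HEK293T, 2% charcoal-stripped FBS. Exposure: compounds plus 1nM 17-beta-estradiol, 16 hr, 37C.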

[4] = biological target: Progesterone receptor (Homo sapiens) (UniProt P06401); test: qHTS assay to identify small molecule agonists of the progesterone receptor (PR) signaling pathway (AID 1346784; calls by dose curve; note: nearly all actives have a fitted effect of over 30% in size)
Chain of Progesterone receptor (Homo sapiens) (P06401 whole entry, looked up): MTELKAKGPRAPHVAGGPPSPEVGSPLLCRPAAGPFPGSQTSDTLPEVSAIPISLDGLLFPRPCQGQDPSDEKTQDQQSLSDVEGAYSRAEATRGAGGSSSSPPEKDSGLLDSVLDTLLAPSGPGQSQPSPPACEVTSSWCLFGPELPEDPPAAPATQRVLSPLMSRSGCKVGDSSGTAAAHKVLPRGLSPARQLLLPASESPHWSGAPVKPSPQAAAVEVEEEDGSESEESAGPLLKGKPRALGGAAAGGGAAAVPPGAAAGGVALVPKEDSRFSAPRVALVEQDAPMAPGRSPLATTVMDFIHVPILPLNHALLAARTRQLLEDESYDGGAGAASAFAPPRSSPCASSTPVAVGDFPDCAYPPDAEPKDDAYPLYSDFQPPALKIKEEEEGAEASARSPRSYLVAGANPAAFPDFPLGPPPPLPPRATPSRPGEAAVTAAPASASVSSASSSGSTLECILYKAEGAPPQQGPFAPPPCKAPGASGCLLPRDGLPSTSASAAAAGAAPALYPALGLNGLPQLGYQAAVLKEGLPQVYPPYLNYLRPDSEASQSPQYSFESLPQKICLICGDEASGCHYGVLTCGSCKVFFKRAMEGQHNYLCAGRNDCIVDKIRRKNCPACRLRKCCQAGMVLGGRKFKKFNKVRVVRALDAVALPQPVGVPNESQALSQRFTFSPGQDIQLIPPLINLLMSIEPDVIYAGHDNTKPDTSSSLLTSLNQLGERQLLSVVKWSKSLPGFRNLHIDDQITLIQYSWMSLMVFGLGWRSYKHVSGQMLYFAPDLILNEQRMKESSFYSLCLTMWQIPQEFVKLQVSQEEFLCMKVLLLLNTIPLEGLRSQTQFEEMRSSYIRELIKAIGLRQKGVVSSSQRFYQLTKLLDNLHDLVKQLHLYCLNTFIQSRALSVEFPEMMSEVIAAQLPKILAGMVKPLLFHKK
Summary of the method: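 Reporter assay, GripTite PR-UAS-bla HEK 293T cells: 16 hr exposure to DMSO-dissolved compounds at 37C, 5% CO2, in steroid-depleted (2% charcoal-stripped FBS) medium; beta-lactamase measured by FRET fluorescence.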

[5] = biological target: Progesterone receptor (Homo sapiens) (UniProt P06401); test: qHTS assay to identify small molecule antagonists of the progesterone receptor (PR) signaling pathway (AID 1346795; active = well fitted inhibition curve with a large enough effect in the signal ratio in the repeat runs, not every such curve was filed as active; the % refers to the signal ratio; note: potency is the fitted concentration of half-maximal effect)
Summary of the method: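 Stimulus R5020 at 1 nM final; cells HEK293T PR-UAS-bla; medium with 2% charcoal-stripped FBS; compound exposure 16 hr at 37C, 5% CO2; detection by FRET beta-lactamase substrate, 2 hr, room temperature.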

[6] = qHTS assay to identify small molecule antagonists of the TGF-beta/Smad signaling pathway - cell viability counter screen (AID 1346824); note: nearly all actives have a fitted effect of over 50% in size
Summary of the method: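 SBE-bla HEK 293T cells were plated overnight at 37 C, then given compounds in DMSO plus TGF-beta1 (added as 0.25 ng/mL solution) for 5 hr. After the bla read, CellTiter-Glo was added to the same wells and luminescence read after 30 min at room temperature.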

[7] = qHTS assay to identify small molecule agonists of the TGF-beta/Smad signaling pathway - cell viability counter screen (AID 1346829); note: top concentration of the series differs between compounds; nearly all actives have a fitted effect of over 45% in size
Summary of the method: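 Cytotoxicity counter screen: CellTiter-Glo luminescence (30 min, room temperature) measured in the SBE-bla HEK 293T reporter wells after 5 hr compound treatment at 37 C and the 2 hr substrate step.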

[8] = qHTS assay to identify small molecule agonists of the TGF-beta/Smad signaling pathway (AID 1346859; active = well fitted activation curve with a large enough effect in the signal ratio in the repeat runs, not every such curve was filed as active; the % refers to the signal ratio; note: series mostly up to about 77 µM)
Summary of the method: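 Screening used HEK 293T SBE-bla cells at 4,000/well. Test agents: 5 hr, 37 C. Detection: FRET substrate, 2 hr RT, then excitation 405 nm with emissions at 460 and 530 nm.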

[9] = qHTS assay to identify small molecule antagonists of the progesterone receptor (PR) signaling pathway - cell viability counter screen (AID 1346798); note: series mostly up to about 92 µM; nearly all actives have a fitted effect of over 50% in size
Summary of the method: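 In the same plates used for the beta-lactamase readout, cell viability of compound- and R5020-treated PR-UAS-bla HEK293T cells (16 hr, 37C) was assessed by CellTiter-Glo luminescence.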

[10] = biological target: Thyrotropin-releasing hormone receptor (Homo sapiens) (UniProt P34981); test: qHTS assay to identify small molecule antagonists of the thyrotropin-releasing hormone receptor (TRHR) signaling pathway (AID 1346877; active = well fitted inhibition curve with a large enough effect in the repeat runs, not every such curve was filed as active; note: series mostly up to about 51 µM)
Chain of Thyrotropin-releasing hormone receptor (Homo sapiens) (P34981 whole entry, looked up): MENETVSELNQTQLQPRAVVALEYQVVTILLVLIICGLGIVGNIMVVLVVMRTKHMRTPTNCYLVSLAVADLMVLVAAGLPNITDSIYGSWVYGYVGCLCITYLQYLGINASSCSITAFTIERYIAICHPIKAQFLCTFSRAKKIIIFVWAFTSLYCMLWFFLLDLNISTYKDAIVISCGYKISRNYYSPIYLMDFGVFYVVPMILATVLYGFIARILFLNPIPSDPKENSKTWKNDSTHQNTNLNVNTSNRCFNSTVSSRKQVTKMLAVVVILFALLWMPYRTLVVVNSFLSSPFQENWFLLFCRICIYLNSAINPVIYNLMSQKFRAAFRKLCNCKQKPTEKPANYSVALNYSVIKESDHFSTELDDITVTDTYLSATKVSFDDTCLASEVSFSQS
Summary of the method: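 Overnight-plated (18 h, 37 °C) HEK293 cells expressing TRHR were dye-loaded 2 h, treated with compound, then stimulated with TRH at 1 nM final. Fluorescence intensity was captured every second for 3 min.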

[11] = biological target: Thyrotropin-releasing hormone receptor (Homo sapiens) (UniProt P34981); test: qHTS assay to identify small molecule agonists of the thyrotropin-releasing hormone receptor (TRHR) signaling pathway (AID 1346891; calls by dose curve; note: series mostly up to about 58 µM)
Summary of the method: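 Readout was intracellular calcium fluorescence in TRHR-Hek293 cells. Cells were incubated 18 h, dye-loaded 2 h at 37 °C, and treated with compound in agonist mode.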

[12] = biological target: Estrogen receptor beta (Homo sapiens) (UniProt Q92731); test: qHTS assay to identify small molecule agonists of the estrogen receptor beta (ER-beta) signaling pathway (AID 1259377; active = well fitted activation curve with a large enough effect in the signal ratio in the repeat runs, not every such curve was filed as active; the % refers to the signal ratio)
Chain of Estrogen receptor beta (Homo sapiens) (Q92731 whole entry, looked up): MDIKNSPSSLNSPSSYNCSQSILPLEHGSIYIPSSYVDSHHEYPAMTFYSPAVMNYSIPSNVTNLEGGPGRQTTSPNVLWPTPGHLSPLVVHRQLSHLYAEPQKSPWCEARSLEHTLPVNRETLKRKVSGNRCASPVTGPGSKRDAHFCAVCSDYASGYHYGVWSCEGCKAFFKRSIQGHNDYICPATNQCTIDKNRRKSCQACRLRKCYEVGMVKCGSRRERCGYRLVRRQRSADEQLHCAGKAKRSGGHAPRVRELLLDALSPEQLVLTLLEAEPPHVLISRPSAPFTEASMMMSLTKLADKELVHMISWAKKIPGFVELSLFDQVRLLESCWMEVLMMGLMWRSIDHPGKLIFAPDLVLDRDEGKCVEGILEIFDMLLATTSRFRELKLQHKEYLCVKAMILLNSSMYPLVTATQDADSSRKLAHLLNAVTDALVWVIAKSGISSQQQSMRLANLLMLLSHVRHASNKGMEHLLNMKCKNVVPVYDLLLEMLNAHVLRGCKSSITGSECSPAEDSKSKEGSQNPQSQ
Summary of the method: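 Reporter cells (HEK293T, ER-beta-UAS-bla) receive compounds or DMSO after a 6 hr pre-incubation. They then incubate 16 hr at 37C/5% CO2, and fluorescence from LiveBLAzer B/G substrate is measured after 2 hours at room temperature.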

[13] = qHTS assay to identify small molecule agonists of the estrogen receptor alpha (ER-alpha) signaling pathway in the presence of an antagonist - cell viability counter screen (AID 1259386);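 note: cells exposed to compounds for 22 h at 37 °C before the viability read; nearly all actives have a fitted effect of over 30% in size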; note: potency is the fitted concentration of half-maximal effect
Summary of the method: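 The test measures whether compounds kill ER-alpha reporter cells (VM7Luc4E2) under antagonist co-treatment (ICI-182,780, 10.0nM). Fluorescence from CellTiter-Fluor is read after a 22hr exposure.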

[14] = biological target: Androgen receptor (Homo sapiens) (UniProt P10275); test: qHTS assay to identify small molecule agonists of the androgen receptor (AR) signaling pathway in the presence of an antagonist (AID 1259381; calls by dose curve; note: nearly all actives have a fitted effect of over 15% in size)
Chain of Androgen receptor (Homo sapiens) (P10275 whole entry, looked up): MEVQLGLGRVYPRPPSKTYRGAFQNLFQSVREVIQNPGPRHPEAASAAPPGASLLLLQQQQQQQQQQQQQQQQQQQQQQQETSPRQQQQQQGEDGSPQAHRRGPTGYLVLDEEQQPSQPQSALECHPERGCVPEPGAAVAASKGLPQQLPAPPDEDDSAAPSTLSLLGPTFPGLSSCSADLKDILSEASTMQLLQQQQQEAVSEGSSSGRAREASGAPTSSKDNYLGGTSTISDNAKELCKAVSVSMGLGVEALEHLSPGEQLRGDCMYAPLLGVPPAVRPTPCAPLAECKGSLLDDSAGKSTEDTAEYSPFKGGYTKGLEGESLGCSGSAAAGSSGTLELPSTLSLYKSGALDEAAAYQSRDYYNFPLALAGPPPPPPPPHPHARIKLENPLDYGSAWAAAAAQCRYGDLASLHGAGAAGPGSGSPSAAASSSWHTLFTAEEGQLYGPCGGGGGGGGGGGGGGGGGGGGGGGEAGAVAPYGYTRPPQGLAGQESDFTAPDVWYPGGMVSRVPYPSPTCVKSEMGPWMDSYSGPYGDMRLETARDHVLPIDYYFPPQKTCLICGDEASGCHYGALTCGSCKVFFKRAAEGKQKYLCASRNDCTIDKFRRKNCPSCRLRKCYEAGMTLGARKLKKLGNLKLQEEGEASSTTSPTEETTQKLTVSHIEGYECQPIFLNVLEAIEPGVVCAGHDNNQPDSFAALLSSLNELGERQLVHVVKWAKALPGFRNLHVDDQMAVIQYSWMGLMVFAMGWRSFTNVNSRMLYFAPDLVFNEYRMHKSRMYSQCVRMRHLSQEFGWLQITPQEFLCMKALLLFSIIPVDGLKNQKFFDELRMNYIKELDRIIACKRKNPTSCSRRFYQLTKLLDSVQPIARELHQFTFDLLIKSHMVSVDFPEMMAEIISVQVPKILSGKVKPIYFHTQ
Summary of the method: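 Luminescent ONE-Glo read, 30min at room temperature, follows 16hr compound exposure (15 concentrations) of MDA-kb2 cells at 37C, 0% CO2, with nilutamide added at 3.0uM final.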

[15] = biological target: Estrogen receptor (Homo sapiens) (UniProt P03372); test: qHTS assay to identify small molecule agonists of the estrogen receptor alpha (ER-alpha) signaling pathway in the presence of an antagonist (AID 1259383; calls by dose curve; note: top concentration of the series differs between compounds; nearly all actives have a fitted effect of over 15% in size)
Chain of Estrogen receptor (Homo sapiens) (P03372 whole entry, looked up): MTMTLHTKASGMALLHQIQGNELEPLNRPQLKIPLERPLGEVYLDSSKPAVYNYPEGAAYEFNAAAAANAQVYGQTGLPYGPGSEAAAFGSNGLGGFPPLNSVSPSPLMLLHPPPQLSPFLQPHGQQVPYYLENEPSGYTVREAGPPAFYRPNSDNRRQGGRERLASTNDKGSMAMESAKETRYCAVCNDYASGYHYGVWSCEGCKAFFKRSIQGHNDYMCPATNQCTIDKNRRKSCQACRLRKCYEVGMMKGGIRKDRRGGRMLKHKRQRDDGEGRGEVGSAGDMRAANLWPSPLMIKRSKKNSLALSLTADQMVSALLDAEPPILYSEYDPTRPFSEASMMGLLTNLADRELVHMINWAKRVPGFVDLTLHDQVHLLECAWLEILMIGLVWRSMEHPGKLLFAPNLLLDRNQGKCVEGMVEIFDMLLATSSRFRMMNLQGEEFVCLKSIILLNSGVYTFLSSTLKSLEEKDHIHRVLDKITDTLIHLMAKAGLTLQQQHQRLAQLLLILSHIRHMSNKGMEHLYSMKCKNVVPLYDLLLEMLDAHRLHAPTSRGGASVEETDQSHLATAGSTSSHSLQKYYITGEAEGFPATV
Summary of the method: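 Quantitative HTS confirmation: compounds titrated at 15 concentrations onto estrogen-deprived VM7Luc4E2 cells carrying a four-ERE luciferase construct, with ICI-182,780 present at 10.0nM final. Signal is luminescence after 22hr exposure.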

[16] = qHTS assay to identify small molecule agonists or antagonists of the thyroid stimulating hormone receptor (TSHR) signaling pathway - wild type cell line counter screen (AID 1259384; calls by dose curve)
Summary of the method: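 Wild-type HEK293 cells were plated 18 h at 37 C/5% CO2, pin-dosed with compound plus Ro20-1724 medium, held 30 min at room temperature, then given cAMP-d2 and anti-cAMP-cryptate; fluorescence was read after 1 h. Fifteen concentrations, triplicate.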

[17] = biological target: Thyrotropin receptor (Homo sapiens) (UniProt P16473); test: qHTS assay to identify small molecule antagonists of the thyroid stimulating hormone receptor (TSHR) signaling pathway (AID 1259385; calls by dose curve; note: nearly all actives have a fitted effect of over 20% in size)
Chain of Thyrotropin receptor (Homo sapiens) (P16473 whole entry, looked up): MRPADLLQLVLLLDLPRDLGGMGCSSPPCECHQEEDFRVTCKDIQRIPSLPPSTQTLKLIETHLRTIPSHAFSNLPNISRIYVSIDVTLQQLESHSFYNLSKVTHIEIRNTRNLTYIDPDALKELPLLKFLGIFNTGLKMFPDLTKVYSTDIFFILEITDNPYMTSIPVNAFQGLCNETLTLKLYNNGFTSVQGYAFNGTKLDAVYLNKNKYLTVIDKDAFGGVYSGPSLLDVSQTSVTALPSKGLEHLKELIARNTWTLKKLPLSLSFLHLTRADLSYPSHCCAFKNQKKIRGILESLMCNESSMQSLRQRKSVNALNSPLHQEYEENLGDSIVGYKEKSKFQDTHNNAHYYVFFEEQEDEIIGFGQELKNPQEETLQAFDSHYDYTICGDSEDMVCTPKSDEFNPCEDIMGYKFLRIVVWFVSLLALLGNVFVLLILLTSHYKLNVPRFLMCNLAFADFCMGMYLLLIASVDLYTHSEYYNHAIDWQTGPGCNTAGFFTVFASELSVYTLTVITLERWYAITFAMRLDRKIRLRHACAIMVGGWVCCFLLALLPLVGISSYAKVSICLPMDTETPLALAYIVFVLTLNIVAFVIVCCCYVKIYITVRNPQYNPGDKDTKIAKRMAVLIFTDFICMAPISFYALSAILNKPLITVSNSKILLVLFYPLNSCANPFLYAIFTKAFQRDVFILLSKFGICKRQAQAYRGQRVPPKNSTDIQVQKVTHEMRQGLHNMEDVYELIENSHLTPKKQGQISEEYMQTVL
Summary of the method: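 TSHR-HEK293 cells were plated and held 18 h at 37C/5% CO2, then given compound plus Ro20-1724 and stimulated with TSH at 1.5 ng/mL final. After 30 min at room temperature, cAMP was detected with cAMP-d2/anti-cAMP-cryptate (1 h) by fluorescence.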

[18] = qHTS assay to identify small molecule agonists of the progesterone receptor (PR) signaling pathway - cell viability counter screen (AID 1346799; calls by dose curve; note: nearly all actives have a fitted effect of over 45% in size; note: potency is the fitted concentration of half-maximal effect)
Summary of the method: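 Multiplexed viability read: CellTiter-Glo luminescence, 30 min RT, following LiveBLAzer FRET measurement on PR-UAS-bla HEK293T cells exposed to compounds 16 hr.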

Measured: Potency

CC(=O)[O-].CC(=O)[O-].CC(=O)[O-].[Cr+3]
inactive: [1] | [2] | [3] | [4] | [5] | [6] | [7] | [8]

CN1CCc2cc3c(cc2C1O)OCO3 (centres undefined)
inactive: [2] | [3] | [5] | [9] | [6] | [7] | [10] | [11]

O=[N+]([O-])c1cccc2cccc([N+](=O)[O-])c12
active: [5] 27.4 µM
not listed: [1] | [14] | [15] | [16] | [17] | [18]
inactive: all other assays above

Cc1ccccc1OP(=O)(Oc1ccccc1C)Oc1ccccc1C
not listed: [2] | [3] | [5] | [12] | [13]
inactive: all other assays above

O=c1[nH]c2cc(Cl)ccc2n1C1CCNCC1
not listed: [4] | [9] | [12] | [13] | [18]
inactive: all other assays above

Oc1ccc(Cl)c(Cl)c1
active: [5] 26.9 µM
not listed: [2] | [10] | [12] | [14]
inactive: all other assays above

O=[N+]([O-])[O-].[Tl+]
inactive: [1] | [3] | [16] | [17] | [4] | [6] | [7] | [8]
active: [2] 0.346 µM

CO/N=C(/C1=NOCCO1)c1ccccc1Oc1ncnc(Oc2ccccc2Cl)c1F
active: [1] 15.3 µM | [2] 21.7 µM | [13] 27.3 µM | [5] 27.3 µM
inactive: [3] | [15] | [4] | [7] | [8] | [11]

NC1CCC(CC2CCC(N)CC2)CC1 (centres undefined)
active: [1] 60.1 µM | [18] 26.8 µM
not listed: [9] | [12] | [13] | [14] | [16] | [17]
inactive: all other assays above

C[C@H]1[C@H](c2ccc(Cl)cc2)SC(=O)N1C(=O)NC1CCCCC1
active: [5] 13.7 µM
inactive: [14] | [3] | [15] | [4] | [8] | [10] | [11]

CCc1cccc(C)c1N(C(=O)CCl)[C@@H](C)COC
not listed: [5] | [13] | [14] | [15] | [16] | [18]
inactive: all other assays above
